The source of these data is PubChem BioAssay (EPA / NIEHS).

Active and inactive are the calls of the source. The calls were made as follows: active = hit-call score of the fitted dose curve at least 0.9, where 1 is the maximum; inactive = score below 0.9.

Read-out in assay [1]: Human Leukocyte Antigen - DR isotype (HLADR), HLA-DRA (gene 3122)
As to the kind of experiment: BSK_CASM3C_HLADR: BioMAP Diversity Plus: CASM3C Assay for Human Leukocyte Antigen - DR isotype (HLADR) Biomarker Activity (AID 2283043).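 Also: cell-surface HLA-DR protein level quantified by ELISA.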 The settings on record: primary human coronary artery smooth muscle cells; actives raise or lower the signal.

Read-out in assay [2]: Macrophage colony-stimulating factor (MCSF), CSF1 (gene 1435)
Kind of assay: BSK_CASM3C_MCSF: BioMAP Diversity Plus: CASM3C Assay for Macrophage colony-stimulating factor (MCSF) Biomarker Activity (AID 2283044).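 Also: M-CSF protein amount quantified by ELISA after 24 h exposure.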 The conditions noted are these: primary human coronary artery smooth muscle cells; actives raise or lower the signal.

Read-out in assay [3]: Low-density lipoprotein receptor (LDLR), LDLR (gene 3949)
Kind of assay: BSK_CASM3C_LDLR: BioMAP Diversity Plus: CASM3C Assay for Low-density lipoprotein receptor (LDLR) Biomarker Activity (AID 2283045).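 Also: LDLR protein level on the cell surface quantified by ELISA.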 The settings on record: primary human coronary artery smooth muscle cells; actives raise or lower the signal.

Read-out in assay [4]: Monocyte Chemoattractant Protein-1 (MCP1), CCL2 (gene 6347)
As to the kind of experiment: BSK_CASM3C_MCP1: BioMAP Diversity Plus: CASM3C Assay for Monocyte Chemoattractant Protein-1 (MCP1) Biomarker Activity (AID 2283046).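 Also: MCP-1 level quantified by ELISA 24 h after dosing.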 The conditions noted are these: primary human coronary artery smooth muscle cells; actives raise or lower the signal.

The nature of assay [5]: BSK_CASM3C_Proliferation: Cell Proliferation Assessment in the BioMAP Diversity Plus: CASM3C Assay (AID 2283047).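 Also: sulforhodamine B total protein stain as relative cell number at 560 nm; sub-confluent cells exposed 48 h before staining; fitted both ways against DMSO so gain or loss of cell number.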 The settings on record: primary human coronary artery smooth muscle cells.
Read-out in assay [6]: Monokine induced gamma interferon (MIG), CXCL9 (gene 4283)
Kind of assay: BSK_CASM3C_MIG: BioMAP Diversity Plus: CASM3C Assay for Monokine induced gamma interferon (MIG) Biomarker Activity (AID 2283048).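 Also: MIG protein level measured by ELISA.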 The settings on record: primary human coronary artery smooth muscle cells; actives raise or lower the signal.

Read-out in assay [7]: serum amyloid A (SAA), SAA1 (gene 6288)
As to the kind of experiment: BSK_CASM3C_SAA: BioMAP Diversity Plus: CASM3C Assay for serum amyloid A (SAA) Biomarker Activity (AID 2283049).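 Also: SAA protein level quantified by ELISA.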 The conditions noted are these: primary human coronary artery smooth muscle cells; actives raise or lower the signal.

Assay [8] can be described thus: BSK_CASM3C_SRB: Viability Assessment in the BioMAP Diversity Plus: CASM3C Assay (AID 2283050).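 Also: total protein by SRB staining as cytotoxicity measure in parallel cultures; cells exposed to compound for 24 h.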 The conditions noted are these: primary human coronary artery smooth muscle cells.
Read-out in assay [9]: Thrombomodulin, THBD (gene 7056)
Kind of assay: BSK_CASM3C_Thrombomodulin: BioMAP Diversity Plus: CASM3C Assay for Thrombomodulin Biomarker Activity (AID 2283051).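 Also: thrombomodulin protein level measured by ELISA 24 h after dosing.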 The settings on record: primary human coronary artery smooth muscle cells; actives raise or lower the signal.

Read-out in assay [10]: Tissue Factor, F3 (gene 2152)
Kind of assay: BSK_CASM3C_TissueFactor: BioMAP Diversity Plus: CASM3C Assay for Tissue Factor Biomarker Activity (AID 2283052).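 Also: cell surface tissue factor protein level read by ELISA.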 The conditions noted are these: primary human coronary artery smooth muscle cells; actives raise or lower the signal.

On to `CN(C)c1ccc(N=NS(=O)(=O)O)cc1`, for which the outcome in assay [1], in assay [2], in assay [3], in assay [4], in assay [5] and in assay [6] was inactive. For the same molecule, the result in assay [7], in [8], in assay [9] and in assay [10] was inactive.

As a reminder, the AC50 is the concentration giving half of the maximal activity seen. As for `CCOC(=O)COc1ccc2c(c1)CC(NCC(O)c1cccc(Cl)c1)CC2` (centres undefined), the result in [1], in assay [2], in assay [3], in assay [4], in [6] and in [7] was inactive. The result in [8], in assay [9] and in assay [10] was inactive. In [5], the AC50 is 27.2 µM (active).

On to `CNCc1ccc(NC(=O)c2c[nH]c3c2C(=O)CCC3)cc1`, for which the outcome in [1], in assay [2], in assay [3], in assay [4], in assay [5] and in assay [6] was inactive. For the same molecule, the outcome in assay [7], in assay [8], in [9] and in assay [10] was inactive.

With `COC(=O)c1ccccc1O`, the outcome in [1], in assay [2], in [3], in assay [4], in [5] and in assay [6] was inactive. Further, the result in assay [7], in assay [8], in assay [9] and in [10] was inactive.

On to `O=C(NS(=O)(=O)/C=C/c1ccccc1)c1ccc(F)cc1Cl`, for which the result in assay [1], in assay [2], in [3], in assay [4], in [6] and in [7] was inactive. Also, the result in assay [8], in assay [9] and in [10] was inactive. Further, the AC50 in assay [5] was 6.8 µM (active).

`Cc1ccc(S(=O)(=O)O)cc1C`: the outcome in assay [1], in assay [2], in [3], in [4], in assay [5] and in assay [6] was inactive. In addition, the outcome in assay [7], in assay [8], in [9] and in assay [10] was inactive.

Consider `CC/C(=C\C(=N/O)C(N)=O)C(C)[N+](=O)[O-]` (centres undefined), for which, in assay [1], the AC50 was 22.3 µM (active). Moreover, the result in assay [2], in [3], in assay [4], in [5], in assay [6] and in [7] was inactive. Also, the outcome in assay [8], in [9] and in assay [10] was inactive.

On to `CC(C)c1cccc(C(C)C)c1N1C(=O)c2ccc(O)cc2C1=O`, for which the AC50 was 14.1 µM (active) in assay [1]; 32 µM (active) in assay [2]; 36.3 µM (active) in assay [3]; 20 µM (active) in assay [5]; 26.1 µM (active) in [7]; 20 µM (active) in [8]. The result in [4], in assay [6], in assay [9] and in assay [10] was inactive.

In the case of `CC(C)CCCCCCOC(=O)c1ccc(C(=O)OCCCCCCC(C)C)c(C(=O)OCCCCCCC(C)C)c1`, the outcome in assay [1], in [2], in [3], in assay [4], in [5] and in assay [6] was inactive. The outcome in assay [7], in [8], in [9] and in [10] was inactive.

As for `CCOC(=O)CC(CC(=O)OCC)(OC(C)=O)C(=O)OCC`, the result in [1], in [2], in assay [3], in [4], in assay [5] and in assay [6] was inactive. The outcome in assay [7], in assay [8], in [9] and in assay [10] was inactive.

`Oc1ccc2c(c1)-c1ccccc1C2`: the result in assay [1], in assay [2], in assay [3], in assay [4], in assay [6] and in assay [7] was inactive. In addition, the outcome in [8], in assay [9] and in assay [10] was inactive. Moreover, the concentration at half-maximal activity (AC50) in [5] was 6.61 µM (active).

`CCOCCOCCOCCO`: the result in assay [1], in assay [2], in assay [3], in [4], in assay [5] and in [6] was inactive. The outcome in assay [7], in [8], in assay [9] and in assay [10] was inactive.

Consider `CC(O)CN(CCN(CC(C)O)CC(C)O)CC(C)O` (centres undefined), for which the outcome in assay [1], in assay [2], in [3], in assay [4], in [5] and in [6] was inactive. Besides, the outcome in [7], in assay [8], in assay [9] and in assay [10] was inactive.

On to `O=C1CCCCCN1`, for which the result in assay [1], in [2], in assay [3], in assay [4], in [5] and in assay [6] was inactive. Besides, the outcome in assay [7], in [8], in assay [9] and in assay [10] was inactive.

Take `CC(=O)OC[C@H]1O[C@@](COC(C)=O)(O[C@H]2O[C@H](COC(C)=O)[C@@H](OC(C)=O)[C@H](OC(C)=O)[C@H]2OC(C)=O)[C@@H](OC(C)=O)[C@@H]1OC(C)=O`: the result in assay [1], in assay [2], in assay [3], in [4], in assay [5] and in [6] was inactive. In addition, the result in assay [7], in assay [8], in [9] and in assay [10] was inactive.

For the molecule `CC[C@H]1CC[C@H](NCc2cc3c(cc2OC)[C@H]2C[C@H]2C(=O)N3C)[C@H](c2ccccc2)N1`, the result in assay [1], in [2], in assay [3], in [4], in assay [6] and in [7] was inactive. For the same molecule, the outcome in assay [8], in assay [9] and in assay [10] was inactive. For the same molecule, in [5], the AC50 is 7.17 µM (active).

As for `COc1ccc2sc(C(=O)Nc3nnn[nH]3)c(OC(C)C)c2c1`, the half-maximal activity concentration (AC50) in [1] is 13.3 µM (active); in assay [2] it was 19.9 µM (active); in [4], 15.8 µM (active); in [5], 11.1 µM (active); in assay [7], 19.9 µM (active); in assay [8] it was 15.5 µM (active). The AC50 in assay [9] is 8.49 µM (active); in assay [10], 7.08 µM (active). Further, the result in assay [3] and in assay [6] was inactive.

As to `CCc1cc(SCc2sc(-c3ccc(C(F)(F)F)cc3)nc2CN2CCN(c3ccc(OC)cc3)CC2)ccc1OCC(=O)O`, the concentration at half-maximal activity (AC50) in [1] was 18.7 µM (active); in assay [2] it was 36.1 µM (active); in assay [3], 31.7 µM (active); in assay [4], 37.4 µM (active); in assay [5], 15.8 µM (active); in assay [6], 39.1 µM (active). Besides, the AC50 in assay [7] is 31.9 µM (active); in [8] it was 30.1 µM (active); in [9], 35.1 µM (active). The result in assay [10] was inactive.

`CCCCCCCCO`: the outcome in assay [1], in assay [2], in [3], in assay [4], in assay [5] and in assay [6] was inactive. The outcome in [7], in assay [8], in assay [9] and in assay [10] was inactive.

As to `CCOCCO`, the outcome in assay [1], in assay [2], in assay [3], in assay [4], in assay [5] and in assay [6] was inactive. Moreover, the outcome in assay [7], in assay [8], in assay [9] and in assay [10] was inactive.

Consider `CN(C)c1ccc(Cc2ccc(N(C)C)cc2)cc1`, for which the result in [1], in assay [3], in [4], in [5], in [6] and in [7] was inactive. In addition, the result in assay [8] and in assay [10] was inactive. In addition, in assay [9], the AC50 is 20 µM (active).

With `O=C(OC[C@H]1O[C@@H](OC(=O)c2cc(O)c(O)c(OC(=O)c3cc(O)c(O)c(O)c3)c2)[C@H](OC(=O)c2cc(O)c(O)c(OC(=O)c3cc(O)c(O)c(O)c3)c2)[C@@H](OC(=O)c2cc(O)c(O)c(OC(=O)c3cc(O)c(O)c(O)c3)c2)[C@@H]1OC(=O)c1cc(O)c(O)c(OC(=O)c2cc(O)c(O)c(O)c2)c1)c1cc(O)c(O)c(OC(=O)c2cc(O)c(O)c(O)c2)c1`, the figures for the AC50 in [1], in [4] and in [5] were 6.1 µM (active), 6.1 µM (active) and 10 µM (active), respectively. Moreover, the result in assay [2], in [3], in assay [6], in assay [7], in assay [8] and in assay [9] was inactive. For the same molecule, the result in [10] was inactive.
